# PrPC surface inh: reduces human prion protein on the cell surface | P04156 | cell surface PrPC, TR-FRET read-out | inhibition, % at 13.8 µM | 0.43% of 370,000 active; in the data active = inhibition above about 24%
# PriA SSB inh: inhibitors of Klebsiella pneumoniae PriA binding to SSB C-terminal tail | 0.6% of 430,000 active | inhibition, % at 33 µM | AlphaScreen SSBct-PriA binding, biotinylated peptide; in the data active = inhibition mostly above about 37%, no sharp cut-off; inactive = mostly below about 20%
# PfHsp40 yeast: rescue of PfHsp40-mediated yeast toxicity | S. cerevisiae expressing PfHsp40, growth rescue, ATP luminescence | growth rescue, % at 12.5 µM | 0.68% of 340,000 active; in the data active = growth rescue above about 28%, passing the limit was not always enough; inconclusive = no clear call, values can overlap the other calls;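 also: yeast W303a lacking pdr1 and pdr3 grown in galactose medium; growth measured after three days at 30 °C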
# BJeLR lethal: BJeLR cell viability loss | BJeLR (HRASV12) viability, CellTiter-Glo ATP luminescence, 48 h | inhibition, % (no concentration beside the values) | 0.17% of 300,000 active; in the data active = inhibition above about 50%; inconclusive = no clear call, values can overlap the other calls
# RecA intein inh: inhibitors of M. tuberculosis RecA intein splicing; cell-free RecA intein splicing, fluorescence; inhibition, % (concentration not given with the values); 0.75% of 290,000 active; AID 2221; in the data active = inhibition above about 30%; inconclusive = no clear call, values can overlap the other calls
# Target sequence (P9WHJ3 whole entry, looked up): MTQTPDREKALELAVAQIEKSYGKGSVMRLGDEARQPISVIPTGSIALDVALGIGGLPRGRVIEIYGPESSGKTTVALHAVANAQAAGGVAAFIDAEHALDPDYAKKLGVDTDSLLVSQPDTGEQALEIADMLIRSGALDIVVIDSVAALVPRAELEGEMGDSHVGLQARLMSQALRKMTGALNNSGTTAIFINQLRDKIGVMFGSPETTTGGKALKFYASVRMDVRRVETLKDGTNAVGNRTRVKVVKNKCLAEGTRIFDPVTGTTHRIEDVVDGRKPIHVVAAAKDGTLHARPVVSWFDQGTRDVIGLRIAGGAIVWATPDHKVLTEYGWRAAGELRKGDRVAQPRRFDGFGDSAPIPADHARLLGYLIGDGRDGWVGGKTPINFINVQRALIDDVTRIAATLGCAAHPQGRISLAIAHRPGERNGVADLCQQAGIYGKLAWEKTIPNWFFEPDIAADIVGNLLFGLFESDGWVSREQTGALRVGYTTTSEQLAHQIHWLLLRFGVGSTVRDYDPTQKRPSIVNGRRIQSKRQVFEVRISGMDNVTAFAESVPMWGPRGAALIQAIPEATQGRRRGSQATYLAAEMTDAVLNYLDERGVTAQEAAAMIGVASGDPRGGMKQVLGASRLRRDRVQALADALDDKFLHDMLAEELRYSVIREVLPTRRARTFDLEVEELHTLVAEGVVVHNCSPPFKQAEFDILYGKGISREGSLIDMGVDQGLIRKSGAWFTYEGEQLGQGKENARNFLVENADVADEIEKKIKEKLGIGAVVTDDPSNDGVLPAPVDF
# PrP UTR inh: suppresses PrP 5' UTR mRNA reporter expression; cell-based PrP 5' UTR mRNA reporter, plate reader; inhibition, % (test concentration not listed); 0.35% of 340,000 active; AID 488862; in the data active = inhibition above about 52%
# A number is an active result; n = inactive; u = inconclusive; x = no result given; ! = repeats disagree. A selection: hits, their analogues and other compounds. The true share with any hit is near 1.9%.
SMILES,PrPC surface inh,PriA SSB inh,PfHsp40 yeast,BJeLR lethal,RecA intein inh,PrP UTR inh
COC(=O)CCC(=O)OC1(C)C(=O)C2=CN(CCCCO)C(c3ccc(OC)cc3)=CC2=C(Br)C1=O (stereo not drawn),x,x,x,n,48.4,x
COc1ccc(NC(=O)CSc2ccc(-c3sc(C)nc3C)nn2)cc1,n,n,n,n,n,n
COc1ccc(N2C(=O)C3N=NN(CC(=O)Nc4cccc(C(F)(F)F)c4)C3C2=O)cc1OC (stereo not drawn),x,n,x,x,x,x
c1ccc2cc(CCO[C@H]3CCCCO3)ncc2c1,n,n,n,x,x,n
Cn1cccc1C(CNC(=O)c1cccs1)N1CCCC1 (stereo not drawn),x,n,x,x,x,x
CCCN1CCCc2cc(CCNS(=O)(=O)c3ccc(F)c(Cl)c3)ccc21,x,47.0,x,x,x,x
CNC(=S)N/N=C(\C)c1ccc(N2CCOCC2)cc1,n,x,203.2,n,n,n
O=C1c2ccccc2CN1CCNC(=S)NC1CCCCC1,n,n,n,x,n,68.0
O=NN(CCc1ccncc1)c1ccc(OCc2ccccc2)cc1,n,n,387.7,n,n,n
S=c1[nH]nc(-c2ccccn2)n1N=Cc1cccs1,x,57.6,x,x,x,x
Cc1ccnc(NC(=O)CCCOc2cc(=O)n(C)c3ccccc23)c1,39,n,n,n,n,n
Clc1ccc(N2CCN(N=Cc3cccnc3)CC2)cc1,x,n,x,x,x,x
O=C(NCCCS(=O)(=O)N1CCN(c2ccccn2)CC1)c1cc(=O)c2ccccc2o1,x,n,x,x,x,x
COc1ccc(/C=C2/NC(=S)N(c3ccccc3)C2=O)cc1,x,n,x,x,x,x
Cc1ccc2c(C)c(C(=O)N(Cc3ccc(N(C)C)cc3)C3CCS(=O)(=O)C3)oc2c1 (stereo not drawn),n,39.1,n,n,n,n
N#CC1=C(N)Oc2c(ccc3cccnc23)C1c1ccccc1 (stereo not drawn),n,n,n,n,n,n
Oc1c(CN2CCc3ccccc3C2)cc(Cl)c2cccnc12,x,n,282,65,n,n
COCCOc1cc(NC(=O)c2sccc2Oc2ccc([N+](=O)[O-])cc2F)c(Cl)cc1Cl,n,n,n,n,n,n
Clc1ccccc1CNc1ncnc2c1cnn2-c1ccccc1,x,n,x,x,x,x
Cc1cc(S(=O)(=O)N2CCCC[C@@H]2CCNC(=O)C(=O)Nc2c(C)cccc2C)ccc1F,x,n,x,x,x,x
CC1CCc2oc3c(cc(NS(=O)(=O)c4ccc(Br)cc4)c4ccccc43)c2C1 (stereo not drawn),x,37,x,x,x,x
Cc1ccc(S(=O)(=O)CC(=O)c2ccccc2)cc1,n,n,n,n,n,n
COc1cccc(N=Nc2c(N)[nH][nH]c2=O)c1,n,n,n,n,n,n
Cc1ccc2c(c1)cc(CN(Cc1ccc3c(c1)OCO3)C(=O)c1cnccn1)c1nnnn12,n,n,n,n,n,n
CC(C)=C1SC(=O)N(CC(=O)NCc2ccccc2)C1=O,x,n,x,x,x,x
SMILES,PrPC surface inh,PriA SSB inh,PfHsp40 yeast,BJeLR lethal,RecA intein inh,PrP UTR inh
CC(=O)Nc1ccc(Nc2cc(C(C)C)nc3c(-c4ccccc4)c(C)nn23)cc1,n,n,97,n,n,n
CCCc1[nH]nc2c1C(c1ccc(O)cc1OCC)C(C#N)=C(N)O2 (stereo not drawn),n,n,n,n,78.3,n
Cc1cc2cc(CNC(=S)Nc3ccc(OC(F)(F)F)cc3)ccc2[nH]1,n,58,n,n,n,n
O=C(O)c1ccc(N/N=C/C(Br)=C/c2ccccc2)cc1,n,n,183.4,n,n,n
Cc1cccc(NC(=O)CSc2ccnc3ccc(Cl)cc23)c1,x,n,x,x,x,x
O=C(NN=Cc1sc(N2CCCCC2)nc1-c1cccs1)c1cccnc1,x,n,x,x,x,x
O=C(NN=Cc1ccc(Cl)cc1Cl)c1cccc(N2CCCC2=O)c1,x,n,x,x,x,x
C=CCn1c(SCC(=O)NCC2CCCO2)nc2scc(-c3ccc(F)cc3)c2c1=O (stereo not drawn),x,n,x,x,x,x
Cc1nc(-c2ccccc2)sc1CNC(=O)NCc1ccc(Cl)cc1,x,n,x,x,x,x
COc1ccccc1Nc1ccc2c(O)cc(S(=O)(=O)O)cc2c1,n,51,n,x,x,n
CCCOc1cccc(-c2nn(-c3ccccc3)cc2/C=C(\C#N)C(=O)NCCCn2ccnc2)c1,n,n,45.2,n,n,n
O=C(O)c1cc(NCc2c(F)cccc2Cl)ccc1N1CCOCC1,n,n,104.8,n,n,n
COc1ccccc1N1CCN(N=Cc2ccc(OC)c(OC)c2OC)CC1,x,n,x,x,x,x
Cc1ccc(NS(=O)(=O)c2ccc(C(=O)N3CCCC(C(F)(F)F)C3)cc2)cc1 (stereo not drawn),n,n,50.7,n,n,n
COc1cccc(C#N)c1OCC(=O)N1CCCCCC1,x,n,x,x,x,x
Cc1cc(C(=O)N2C3C=CCC2CC3)c(C)o1 (stereo not drawn),x,n,x,x,x,x
O=C(N/N=C/c1ccc[nH]1)c1ccccc1O,n,x,76,n,n,n
Cc1ccc(NC(=S)NN=Cc2ccc([N+](=O)[O-])s2)cc1,x,61.9,x,x,x,x
COc1ccc(/C=N/Nc2nc3ccccc3s2)cc1O,n,x,n,n,n,n
COC(COC(N)=O)C1=C(N2CC2)C(=O)C(C)=C(N2CC2)C1=O (stereo not drawn),n,n,n,x,x,n
CCN1c2ccccc2NC2N=C(OC)C(c3ccccc3)C21 (stereo not drawn),x,54.2,n,n,n,n
Cc1ccc(NC(=O)/C=C/c2cccc(C(F)(F)F)c2)cc1,n,n,n,n,n,n
Cc1ccc(Cl)cc1N/C=C(\C#N)c1nc(-c2cccc([N+](=O)[O-])c2)cs1,x,n,x,x,x,x
Cn1cccc1C(CNC(=O)c1ccc2c(c1)OCO2)N1CCc2ccccc2C1 (stereo not drawn),x,13,x,x,x,x
COc1ccc(-c2cnc(C(=O)N3c4ccccc4CC3C)o2)cc1 (stereo not drawn),x,n,x,x,x,x
SMILES,PrPC surface inh,PriA SSB inh,PfHsp40 yeast,BJeLR lethal,RecA intein inh,PrP UTR inh
COC1(CNS(=O)(=O)CC23CCC(CC2=O)C3(C)C)CCSC1 (stereo not drawn),x,40.0,x,x,x,x
O=C(NN=Cc1ccc(Cl)c([N+](=O)[O-])c1)C1CC1,x,n,x,x,x,x
COc1ccc(C)cc1S(=O)(=O)NCCc1ccc2c(c1)CCCN2C,x,65.0,x,x,x,x
Cc1ccc(NC(=O)CSc2ccccc2)cc1S(=O)(=O)N1CCCCC1,n,n,n,x,x,n
COc1ccc(C2C(C#N)=C(N)Oc3n[nH]c(C)c32)cc1Cn1nc(C)c([N+](=O)[O-])c1C (stereo not drawn),n,n,n,n,83.7,n
Cc1cc(C)n(-c2nc3ccccc3s2)n1,n,n,n,n,n,n
CC1=C(C)/C(=N\OS(=O)(=O)c2ccccc2)C=CC1=O,x,x,637,84,41,n
CC(=O)Nc1ccccc1NC(=O)CC(C)=NNC(=O)C(=O)N1CCCCC1,x,n,x,x,x,x
O=C(CCN1C(=O)/C(=C\c2cccc(Br)c2)SC1=S)NCCCN1CCOCC1,n,n,n,85,n,n
